High-throughput results (PubChem)
VDR inhibitor – blocks the human vitamin D receptor; P11473; VDR-SRC2-3 peptide fluorescence polarization, 2 h; Potency, µM, for inactives: max response, negative = inhibition, usual class: inhibitors; actives 0.93% (n = 400,000); AID 504847; further: potency means the concentration at half of the fitted maximal effect
Target sequence (P11473 whole entry, looked up): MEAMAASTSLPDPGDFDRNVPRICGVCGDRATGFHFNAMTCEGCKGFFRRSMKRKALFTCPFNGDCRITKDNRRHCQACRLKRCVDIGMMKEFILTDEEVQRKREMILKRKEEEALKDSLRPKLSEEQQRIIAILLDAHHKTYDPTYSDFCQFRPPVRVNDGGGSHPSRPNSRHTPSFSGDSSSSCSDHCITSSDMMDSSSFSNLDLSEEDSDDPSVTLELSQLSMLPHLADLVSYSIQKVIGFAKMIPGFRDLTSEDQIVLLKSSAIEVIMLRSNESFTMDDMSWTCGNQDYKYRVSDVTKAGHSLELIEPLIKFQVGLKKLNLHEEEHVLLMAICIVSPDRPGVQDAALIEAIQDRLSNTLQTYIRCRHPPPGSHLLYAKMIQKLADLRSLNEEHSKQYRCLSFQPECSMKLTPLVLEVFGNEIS
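Fluorescence polarization assay measuring small-molecule disruption of VDR binding to the coregulator peptide SRC2-3. Compounds were pin-transferred (23 nl) into the reagent mix and incubated 2 h at room temperature before reading.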
GLS inh – blocks human kidney-isoform glutaminase activity; O94925; actives 0.21% (n = 410,000); Potency, µM (highest dose often 45.5 µM), without a hit: top-dose activity change, negative = inhibition, usual class: inhibitors; GLS enzymatic activity, qHTS titration; AID 624170; further: potency means the concentration at half of the fitted maximal effect
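Read-out is an Amplex red fluorescence increase coupled through glutamate oxidase and HRP, measured before and after 30 min room-temperature incubation. hKGA is in 45 mM KH2PO4 (pH 8.2) with 0.02% Tween-20; glutamine added as 1mM solution.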
GCN5L2 inh – blocks human GCN5L2 histone acetyltransferase | GCN5L2 HAT assay, ThioGlo1 CoA-SH fluorescence | actives 0.21% (n = 390,000) | Potency, µM (doses to about 58.9 µM), inactives show top-dose activity change, negative = inhibition, hits mostly inhibitors; further: potency means the concentration at half of the fitted maximal effect
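Preincubate 20nM GCN5L2 with compound 15 min, RT → add 50uM ThioGlo1 + 75uM H3(1-25) + 70uM acetyl-CoA → read fluorescence 0 and 20 min. Primary qHTS; fluorescent artifacts likely.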
PI4K2A block – PI4K2A (human) kinase inhibition; Q9BTU6; purified PI4K2A, ADP-Glo luminescence, 1 h; active compounds read low; activity change, negative = inhibition, % at 76.9 µM; actives 0.13% (n = 420,000); in the data active means activity change below about -50%; inconclusive means mostly about -30% to -49%;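 further: -100% = wells without enzyme as full effect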
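ADP-Glo luminescence measured ADP generated by PI4K2A enzyme (4 ug/mL before mixing) with 1.2 mM PI substrate (pre-mix) and 300 microM ATP (pre-mix). Tris pH7.5 buffer with MgCl2, Triton X-100; 1 h reaction at ambient temperature.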
PLK1 PBD block – PLK1 (human) polo-box domain binding inhibition. Potency, µM, inactives show max response, negative = inhibition, usual class: inhibitors. AID 720504. actives 2.8% (n = 360,000). Plk1 PBD binding of FITC phosphopeptide, fluorescence polarization. P53350; further: potency means the concentration at half of the fitted maximal effect; series mostly up to about 57 µM; nearly all actives have a fitted effect of over 65% in size
* = called active by the depositor; ? = inconclusive; . = not tested or not shown. In the library only some 3.1% were active in any assay of this set; here they are far more common. Unless noted, the call rests on the fitted dose curve; in most records, active means well fitted curve in the direction sought with a large enough effect; inconclusive means small, poorly fitted or top-dose-only effect, or another doubt; inactive means no such curve, though single readings can be large; an effect the other way counts as inactive or inconclusive. Unless noted, on the % scale 0 is the no-effect control and ±100 the full control effect.

SMILES	VDR inhibitor	GLS inh	GCN5L2 inh	PI4K2A block	PLK1 PBD block
COC(=O)/C=C1\SC(N2CCOCC2)=C(c2ccc(OC)cc2)C1=O	?	3%	?	-13	15µM*
Cc1cc(C(=O)COC(=O)C(C)NC(N)=O)c(C)n1Cc1ccco1 (centres undefined)	-1%	-20%	-6%	-1	-14%
CC(C)C[C@@H](CNCC(=O)[C@H](Cc1ccccc1)NC(=O)c1[nH]cnc1C(=O)N[C@H](CN)CC(C)C)NC(=O)c1nc[nH]c1C(=O)N[C@@H](CC(=O)O)C(=O)O	?	13µM*	.	-8	34µM*
Cc1cc(Sc2ccc([N+](=O)[O-])cn2)ccc1Br	-24%	-3%	.	3	-1%
CC[C@]1(c2ccccc2)C(=O)N(C(=O)OC)N1C(=O)OC	?	33%	-2%	1	11µM*
Cc1ccc(C)c(NC(=S)c2nc3ccccc3s2)c1	9%	-2%	2%	-4	8.4µM*
CCC1CC=CC2C1C(=O)N(Cc1ccccc1)C2c1ccoc1 (centres undefined)	79µM*	.	.	.	.
Cc1ccc(Nc2nc(NCc3ccco3)nc3nccnc23)c(C)c1	-4%	.	.	.	.
CS(=O)(=O)Nc1cccc(-c2nc(NCc3ccccc3)c3ccccc3n2)c1	50µM*	.	?	.	.
CCCCC[C@H](O)C/C=C1/C(=O)C=C[C@@H]1C/C=C\CCCC(=O)O	50µM*	.	11%	.	.
CCOC(=O)c1c(NC(=O)OC)sc(C(=O)N(CC)CC)c1C	-5%	0%	0%	0	24µM*
COc1ccc(C2C(=O)N(C3CCC(C)CC3)CC(=O)N2CCC2=CCCCC2)cc1OC (centres undefined)	18%	3%	-3%	-5	.
CCCC/C=C1\CCc2c([nH]c3ccccc23)C1=O	9%	0%	-16%	2	3%
Cc1cccc(CNc2ccnc(-c3ccc(N(C)C)cc3)n2)c1	?	.	-15%	.	.
C#CCOc1c(Br)cc(/C=N/O)cc1OCC	-28%	3%	2%	-4	-14%
Cc1ccc(CNC(=O)CCc2ccc(S(=O)(=O)NC3CCCCC3)cc2)cc1	-23%	-4%	-6%	-2	30µM*
Cc1cc(SC#N)cc(C)c1NC(=O)CCl	?	1%	-4%	-24	?
CCOC(=O)C(C)Sc1nc(N2CCOCC2)c2c(c1C#N)CC(C)(C)OC2 (centres undefined)	7%	11%	.	-2	-6%
N#Cc1cccc(NC(=O)OCCN2C(=O)CCC23CCC(c2ccc(Cl)cc2)CC3)c1 (centres undefined)	.	.	.	1	.
O=c1c2c(nc3cc(-c4cccc(F)c4)[nH]n13)CCC2	-11%	12%	-1%	0	24µM*
NC(=O)c1c(N)[nH]c(C(=O)c2ccccc2)c1-c1ccccc1C(F)(F)F	.	.	.	-2	.
O=C(NC1CC1)c1ccc(NC(=O)C2CCCC2)cc1	-13%	1%	.	-2	-3%
Cc1ccc2c(c1)C1C=CCC1C(C(=O)O)N2 (centres undefined)	.	.	25µM*	.	.
COc1ccc(NC(=O)OCCN2CCCC23CCC(c2ccccc2)CC3)cc1 (centres undefined)	.	.	.	-2	.
O=C(N/N=C/c1cc(Cl)ccc1O)c1ccncc1	?	-20%	-4%	10	3.4µM*
CN(CCOC(=O)c1cccc(Br)c1)C(C)(C)C	-13%	18%	2%	-9	-9%
COc1ccc(/C(C)=N/NC(=O)Cc2cc(=O)[nH][nH]2)cc1OC	.	.	.	-8	.
CC(C)Oc1cccc(C(=O)Nc2ccc(-c3nc4cc(Cl)cc(Cl)c4o3)cc2)c1	-3%	0%	1%	1	.
Cc1ccc(NC(=O)c2cnc(N3CCN(c4ccccn4)CC3)c3ccccc23)c(Br)c1	1%	0%	-30%	-1	24µM*
